A short description of assay [1]: inhibitors of TNFa-induced NFkB p65 translocation, primary screen, imaging, HUVEC, MLSMR starter and 10KST1 sets (AID 438;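 active = inhibition above 20% together with a positive visual image hit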;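 also: compound added about 3h40 before a 20 min TNFalpha stimulation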;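 as to inhibition: signal is the nuclear over cytoplasmic p65 intensity ratio per well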). The following applies: HUVEC TNFa-induced p65 nuclear translocation; cell count: measured here: nuclei count (cytotoxicity indicator), at 2.08 µM; inhibition: at 2 µM, stronger effect = higher value, 0% TNFa-plus-vehicle, 100% no-TNFa wells.
Assay [2] is described as follows: inhibitors of mutant huntingtin aggregation, primary screen, imaging, exon1htt(103Q)mCFP cells, high-content imaging (AID 483;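 active = visual image review flags a hit and inhibition of aggregation exceeds 20%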;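 also: compound exposure lasted 3 days before fixation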;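 as to nuclei count: percent of the per-plate median nuclei count of sample wells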). The following applies: exon1htt(103Q)mCFP cell line, aggregate imaging, at 2 µM; inhibition of aggregation: stronger effect = higher value; nuclei count: measured here: cell count, toxicity.
Assay [3] can be described thus: inhibitors of E-selectin induction by TNFa, primary screen, imaging, HUVEC, immunofluorescence, MLSMR starter and 10KST1 sets (AID 487;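 active = visually confirmed hit in the image check and inhibition above 20%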;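 as to inhibition: signal is fraction of cell area covered by stained E-selectin grains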;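 as to nuclei count: 100% = median nuclei count of all wells on the same plate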). The following applies: HUVEC TNFalpha-induced E-selectin immunofluorescence imaging, at 2 µM; inhibition: stronger effect = higher value; nuclei count: measured here: cell number, toxicity.
Assay [4] has as its target Voltage-gated potassium channel subunit beta-2 (Rattus norvegicus) (UniProt P62483). The experiment in a line: KvBeta enzyme negative modulators, primary screen, biochemical, NADPH fluorescence (AID 622).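 Also: slope of raw intensity against log time taken from 70 to 1610 s.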 The following applies: recombinant KvBeta, 4-cyanobenzaldehyde reduction, at 10 µM, stronger effect = higher value.
For assay [5] the target is unchanged. Nature of the assay: KvBeta positive modulators, primary screen, biochemical, NADPH fluorescence (AID 623;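 active = NADPH fluorescence slope more negative than the mean of all samples by about 3 SD, 99.7% confidence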;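 also: fluorescence intensity change per second fitted from 20 to 320 s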). The conditions noted are these: Recombinant KvBeta, NADPH fluorescence decrease slope, 10 min; at 10 µM; stronger effect = lower value.
Assay [6] concerns the target Alpha-2C adrenergic receptor (Homo sapiens) (UniProt P18825). The experiment in a line: modulators of alpha2C/GIRK thallium flux, primary screen, cell-based, HEK293 alpha2C/GIRK1/2 (AID 624;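 active = fluorescence slope after compound addition differing from the mean of all screened samples at 99.7% confidence, in either direction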;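 also: slope of fluorescence ratio to pre-addition baseline per second over 15 to 24 s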). The conditions noted are these: thallium flux BTC fluorescence, at 10 µM, actives lie on both sides.
Assay [7] can be described thus: inhibitors of Sendai virus-induced IRF3 signaling, primary screen, TLR/RLR signaling modifier project, cell-based, Sendai virus stimulus, luciferase, 10K MLSCN set (AID 602276;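 active = inhibition at or above 50% at 10 µM; inactive = inhibition below 50%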;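 also: firefly luciferase from ISG56 promoter only with Renilla not read in this screen; 0% = Sendai virus plus DMSO and 100% = medium plus DMSO without virus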). The following applies: HEK293 RL24 IRF3 luciferase reporter, at 10 µM, stronger effect = higher value.
A short description of assay [8]: inhibitors of poly I:C-induced TLR3 signaling, primary screen, cell-based, poly I:C stimulus, luciferase, 10K MLSCN set (AID 602277;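 active = inhibition of the reporter signal at or above 50%; inactive = inhibition below 50%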). The conditions noted are these: HEK293-TLR3 RL24 IRF3 luciferase reporter, at 10 µM, stronger effect = higher value.

The structures appear in SMILES notation. Activity calls are given as the source filed them.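 The calls were made as follows, unless noted: active = fluorescence slope higher than the sample average by over 3 SD (cut at about -0.22 in these data, passing the limit was not always enough); inactive = the rest.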

Voltage-gated potassium channel subunit beta-2 (Rattus norvegicus), sequence (P62483 whole entry, looked up): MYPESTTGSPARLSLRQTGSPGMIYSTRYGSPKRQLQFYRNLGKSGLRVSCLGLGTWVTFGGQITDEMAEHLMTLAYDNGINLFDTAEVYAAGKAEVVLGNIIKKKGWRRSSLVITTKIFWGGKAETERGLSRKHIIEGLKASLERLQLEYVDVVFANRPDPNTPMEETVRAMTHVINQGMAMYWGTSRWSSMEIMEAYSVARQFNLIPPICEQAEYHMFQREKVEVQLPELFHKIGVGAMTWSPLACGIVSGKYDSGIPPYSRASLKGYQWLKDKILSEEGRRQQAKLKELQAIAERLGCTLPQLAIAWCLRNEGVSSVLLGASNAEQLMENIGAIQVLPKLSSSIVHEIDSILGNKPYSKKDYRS
Alpha-2C adrenergic receptor (Homo sapiens), sequence (P18825 whole entry, looked up): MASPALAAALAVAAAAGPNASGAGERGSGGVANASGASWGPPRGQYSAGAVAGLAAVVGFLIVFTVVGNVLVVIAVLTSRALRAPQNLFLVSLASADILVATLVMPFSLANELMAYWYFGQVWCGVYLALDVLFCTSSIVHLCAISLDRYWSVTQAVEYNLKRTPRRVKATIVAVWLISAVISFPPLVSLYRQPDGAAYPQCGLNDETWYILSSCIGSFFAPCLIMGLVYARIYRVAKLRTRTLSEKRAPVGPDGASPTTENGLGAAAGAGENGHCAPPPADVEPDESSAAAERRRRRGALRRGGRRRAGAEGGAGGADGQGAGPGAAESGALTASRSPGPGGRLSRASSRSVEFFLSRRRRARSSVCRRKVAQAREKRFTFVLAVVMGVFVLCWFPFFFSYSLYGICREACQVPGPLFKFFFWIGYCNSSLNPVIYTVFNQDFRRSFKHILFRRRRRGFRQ

Regarding `O=C1c2ccccc2S(=O)(=O)N1CC(O)Cn1c2ccccc2c2ccccc21` (centres undefined), the cell count in assay [1] amounted to 397. In addition, the inhibition in assay [1] was 1% (inactive); in assay [3], -121% (inactive); in assay [7] it was 5.13% (inactive); in assay [8], 30.2% (inactive). In assay [2], the inhibition of aggregation is 8.8% (inactive). Further, the nuclei count in assay [2] turned out to be 105%; in assay [3], 118%. The fluorescence slope in assay [4] is -0.421 (inactive). Also, in assay [5], the NADPH fluorescence slope is -4.3e-05 (inactive). Besides, the slope in assay [6] is 0.00434 (inactive).
On to `CC(C)N1C(=O)C2C(C(=O)NC3CCCCC3)C3C=CC2(O3)C1C(=O)NC1CCCC1` (centres undefined), for which the cell count in assay [1] was determined as 371. Further, the inhibition in assay [1] is 4.3% (inactive); in assay [3], -58.1% (inactive); in assay [7], 8.4% (inactive); in assay [8], 18.1% (inactive). Also, the inhibition of aggregation in assay [2] is 23% (inactive). Also, the nuclei count in assay [2] and in assay [3] was 101% in each case. The fluorescence slope in assay [4] was -0.366 (inactive). Further, the NADPH fluorescence slope in assay [5] was 3.1e-05 (inactive). In addition, in assay [6], the slope was 0.00675 (inactive).
Turning to `CC(=O)N(C(C)=O)c1ncc2c([nH]c3ccccc32)c1C#N`, the cell count in assay [1] amounted to 320. Besides, the inhibition in assay [1] is 2.1% (inactive); in assay [3] it was 0.9% (inactive); in assay [7] it was 11.7% (inactive); in assay [8] it was 15.6% (inactive). Moreover, in assay [2], the inhibition of aggregation is -79% (inactive). Further, the nuclei count in assay [2] came out at 2.8%; in assay [3] it was 117%. Also, the fluorescence slope in assay [4] is -0.406 (inactive). In addition, the NADPH fluorescence slope in assay [5] was -2.2e-05 (inactive). Further, the slope in assay [6] is 0.00457 (inactive).
Consider `N#Cc1c(N)nc2c(c1-c1ccncc1)CCCCC2`, for which the cell count in assay [1] was determined as 658. For the same molecule, the inhibition was 3.9% (inactive) in assay [1], 4.5% (inactive) in assay [3], 12.7% (inactive) in assay [7] and 12.3% (inactive) in assay [8]. Besides, the inhibition of aggregation in assay [2] was 0% (inactive). Further, the figures for the nuclei count in assay [2] and in assay [3] were 106% and 103%, respectively. Further, the fluorescence slope in assay [4] was -0.577 (inactive). Also, the NADPH fluorescence slope in assay [5] is -5.4e-05 (inactive). Besides, the slope in assay [6] is 0.00353 (inactive).
Turning to `Cc1ccc(CCNC(=O)C2CCCN2S(=O)(=O)c2ccc3c(c2)CCC(=O)N3)cc1` (centres undefined), the cell count in assay [1] came out at 702. Further, the inhibition in assay [1] was -4.8% (inactive); in assay [3], -35% (inactive); in assay [7], -15.7% (inactive); in assay [8], 0.529% (inactive). Also, the inhibition of aggregation in assay [2] was -29.3% (inactive). Besides, the nuclei count in assay [2] was determined as 102%; in assay [3], 121%. The fluorescence slope in assay [4] was -0.547 (inactive). Further, the NADPH fluorescence slope in assay [5] is -1e-05 (inactive). Besides, the slope in assay [6] is 0.0066 (inactive).
On to `CC(C(N)=O)N1C(=O)C2C3C=CC(C3)C2C1=O` (centres undefined), for which the cell count in assay [1] stood at 217. Moreover, the inhibition in assay [1] is 1.8% (inactive); in assay [3], -33.8% (inactive); in assay [7], 10.1% (inactive); in assay [8] it was 11.3% (inactive). Further, in assay [2], the inhibition of aggregation was -14% (inactive). Besides, the figures for the nuclei count in assay [2] and in assay [3] were 105% and 121%, respectively. Besides, in assay [4], the fluorescence slope is -0.443 (inactive). Moreover, in assay [5], the NADPH fluorescence slope is -2.4e-05 (inactive). The slope in assay [6] was 0.00534 (inactive).
With `O=S1(=O)C=C(Oc2ccc(F)cc2)c2ccccc21`, in assay [1], the cell count was found to be 377. For the same molecule, the inhibition is -2.7% (inactive) in assay [1], -0.9% (inactive) in assay [3], 5.55% (inactive) in assay [7] and 7.32% (inactive) in assay [8]. Also, the inhibition of aggregation in assay [2] is -8.6% (inactive). The results for the nuclei count in assay [2] and in assay [3] were 108% and 111%, respectively. The fluorescence slope in assay [4] was -0.321 (inactive). Besides, the NADPH fluorescence slope in assay [5] is -7.4e-05 (inactive). Also, in assay [6], the slope was 0.00496 (inactive).
With `CCCCC(=O)NCCNc1nc2c(c(=O)n(C)c(=O)n2C)n1Cc1ccccc1`, the cell count in assay [1] stood at 555. Further, the inhibition in assay [1] was -6.3% (inactive); in assay [3] it was 28.6% (inactive); in assay [7] it was 15.2% (inactive); in assay [8], 24.6% (inactive). For the same molecule, the inhibition of aggregation in assay [2] was -14.2% (inactive). For the same molecule, the nuclei count in assay [2] turned out to be 105%; in assay [3] it was 106%. The fluorescence slope in assay [4] is -0.615 (inactive). Also, the NADPH fluorescence slope in assay [5] is -5.2e-06 (inactive). Also, in assay [6], the slope is 0.00636 (inactive).
`Cc1ccccc1-c1nc(Cc2ccccc2)no1`: in assay [1], the cell count turned out to be 434. Also, the inhibition is -9.1% (inactive) in assay [1], 31.1% (inactive) in assay [3], -43.9% (inactive) in assay [7] and -184% (inactive) in assay [8]. Besides, the inhibition of aggregation in assay [2] is 12.9% (inactive). The nuclei count in assay [2] was 87.9%; in assay [3], 93.2%. Also, in assay [4], the fluorescence slope was -0.341 (inactive). The NADPH fluorescence slope in assay [5] was -3.8e-05 (inactive). Also, the slope in assay [6] was 0.00721 (inactive).
`CN(c1ccc(OCc2nnc(-c3ccccc3)o2)cc1)S(=O)(=O)c1ccccc1`: the cell count in assay [1] worked out at 587. For the same molecule, the inhibition in assay [1] is 10.1% (inactive); in assay [3], 21.6% (inactive); in assay [7], 11.5% (inactive); in assay [8] it was -5.42% (inactive). Besides, the inhibition of aggregation in assay [2] is 13.2% (inactive). In addition, the nuclei count in assay [2] was determined as 95%; in assay [3], 82%. Further, the fluorescence slope in assay [4] was -0.335 (inactive). Besides, in assay [5], the NADPH fluorescence slope is -5.4e-05 (inactive). Besides, the slope in assay [6] is 0.00414 (inactive).
Turning to `COc1ccc(OC)c(C(=O)CSc2nnc(-c3ccc(OC)c(OC)c3)o2)c1`, the cell count in assay [1] was 399. Further, the inhibition was 1% (inactive) in assay [1], -114% (inactive) in assay [3], 12% (inactive) in assay [7] and 21.8% (inactive) in assay [8]. The inhibition of aggregation in assay [2] was 44.4% (active). The nuclei count in assay [2] was 15.1%; in assay [3] it was 181%. In addition, the fluorescence slope in assay [4] is -0.458 (inactive). In addition, in assay [5], the NADPH fluorescence slope is 3.9e-05 (inactive). In addition, the slope in assay [6] is 0.00796 (inactive).
With `CCn1c(C(=O)N2CCC(C(=O)NCc3ccc4c(c3)OCO4)CC2)cc2sccc21`, in assay [1], the cell count was determined as 505. Further, the inhibition in assay [1] was -0.9% (inactive); in assay [3], -65.2% (inactive); in assay [7], 14.9% (inactive); in assay [8], -2.44% (inactive). The inhibition of aggregation in assay [2] is -30.3% (inactive). The nuclei count in assay [2] worked out at 75.4%; in assay [3] it was 120%. In addition, the fluorescence slope in assay [4] is -0.508 (inactive). Further, the NADPH fluorescence slope in assay [5] is -5.3e-05 (inactive). Further, in assay [6], the slope is 0.00644 (inactive).
Regarding `CCn1c(=O)cc(OCC(=O)NC2CCCCC2)c2ccccc21`, the cell count in assay [1] was 336. Besides, the inhibition in assay [1] is 22.2% (inactive); in assay [3] it was -15.3% (inactive); in assay [7] it was 1.11% (inactive); in assay [8], 23.9% (inactive). Also, the inhibition of aggregation in assay [2] was -2.9% (inactive). The nuclei count in assay [2] was 110%; in assay [3], 113%. The fluorescence slope in assay [4] was -0.263 (inactive). Further, the NADPH fluorescence slope in assay [5] is 1.1e-05 (inactive). In addition, the slope in assay [6] is 0.00609 (inactive).
Take `CCOC(=O)C(NC(C)=O)(NS(=O)(=O)c1ccccc1)C(F)(F)F` (centres undefined): in assay [1], the cell count was determined as 537. The inhibition in assay [1] is -2.4% (inactive); in assay [3], 39.5% (inactive); in assay [7], 10.5% (inactive); in assay [8], 14.2% (inactive). Besides, the inhibition of aggregation in assay [2] is 18.4% (inactive). Further, the nuclei count in assay [2] was determined as 88.5%; in assay [3], 90.8%. For the same molecule, the fluorescence slope in assay [4] is -0.616 (inactive). For the same molecule, the NADPH fluorescence slope in assay [5] is 5.2e-06 (inactive). In assay [6], the slope is 0.00712 (inactive).

These data come from PubChem BioAssay.
